Measured values taken from PubChem BioAssay AID1981 (Southern Research Specialized Biocontainment Screening …, 2009).
The whole screen tested about 2,200 compounds, of which about 480 (22%) were called active. A selection follows. Potency and affinity values are given separately. Values without a mark were called inactive. The rule behind the calls is not given here.

Test: S. Typhimurium GFP fluorescence dose response in modified counterscreen for PhoP regulon inhibitor project (AID 1981);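 note: 0% = induced DMSO wells and 100% = uninduced wells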
Settings: 4 h; series mostly up to 150 µM; inhibition: at the top concentration

Compared with CN(C)c1ccnc(-n2cccc2/C=N/OCc2ccccc2)c1C#N, N#Cc1c(-c2ccccc2)ccn(Cc2cccc(Cl)c2)c1=O is higher in “inhibition” value: -15.6% for the first, 0.47% for the second.

Going from COc1ccc(OC)c(NC(=O)c2cc3c(Cl)nc4ccccc4c3s2)c1 to COc1ccc(NS(=O)(=O)c2cc(C)ccc2NC(=O)c2cc(C)oc2C)cc1, the “inhibition” value falls from 0.23% to -2.27%.

Going from Cc1ccc(C)c(C(=O)NCc2ccncc2)c1 to S=C(NCc1cccnc1)Nc1cccc(Cl)c1, the “inhibition” value rises from -9.64% to -0.39%.

First: COc1ccc(CN=C2Nc3ccccc3CS2)cc1
Second: COc1ccc(NC2=Nc3cccc4cccc2c34)cc1
The “inhibition” value of the first is lower: 1.48% for the first, 4.87% for the second.

First: O=c1c2cc(Br)ccc2nc(-c2ccccc2)n1O
Second: Cc1cccc(N2CCc3c2nc2ccccc2c3N)c1
The “inhibition” value of the first is higher: 21.9% for the first, 3.75% for the second.

First: CN1CCCC(OC(=O)c2ccc(Cl)cc2)C1 (centres undefined)
Second: CCCOc1ccc(C(=O)N2CCCC2C(=O)O)cc1 (centres undefined)
The “inhibition” value of the first is lower: 5.48% for the first, 16.7% for the second.

First: NC(=S)c1cc2ccc(O)cc2oc1=O
Second: Cc1nc(CC(=O)c2ccc(O)cc2O)cs1
The “inhibition” value of the first is higher: 18.9% for the first, -4.6% for the second.

Going from OCCCNc1nc(-c2ccc(Cl)cc2)nnc1-c1ccc(Br)cc1 to CN(C)CCNc1nc(-c2ccccc2)nnc1C(F)(F)F, the “inhibition” value falls from -7.67% to -13.8%.

Compared with CCn1c(CNC(=O)COc2ccc(C(C)C)cc2)nnc1SCC(=O)Nc1ccccc1, O=C(CSCc1nc2ccccc2[nH]1)Nc1ccc2ccccc2c1 is higher in “inhibition” value: -1.91% for the first, 9.39% for the second.

First: FC(F)(F)c1cc(C(F)(F)F)c2ccc(Oc3ccccc3)nc2n1
Second: FC(F)(F)COc1nc(OCC(F)(F)F)nc(N2CCN(c3ccccc3)CC2)n1
The “inhibition” value of the first is higher: 1.91% for the first, -12.4% for the second.

Compared with Cc1cc(C)c2c(c1)NC(=O)C2(O)CC(=O)c1cccs1 (centres undefined), COc1ccc(C2C(C(=O)c3cccs3)=C(O)C(=O)N2c2nnc(C)s2)cc1OC (centres undefined) is lower in “inhibition” value: 7% for the first, -14.3% for the second.

Compared with CC(C)(C)NC(=O)CSc1nnc(-c2ccncc2)o1, COc1cc(CNCc2ccccn2)ccc1OCC(=O)NC(C)(C)C is lower in “inhibition” value: 2.59% for the first, -6.14% for the second.

Compared with COc1ccccc1/C=C1\CCCC2=C1Nc1nnnn1C2c1ccccc1OC (centres undefined), CC1=C(C(=O)Nc2cccnc2)C(c2ccccn2)n2nnnc2N1 (centres undefined) is lower in “inhibition” value: 13% for the first, 11% for the second.

Compared with COC(=O)c1sccc1NC(=O)CSc1ccccc1NS(=O)(=O)c1ccc(Cl)cc1, O=C(CSc1ncnc2ccccc12)Nc1cc(S(=O)(=O)N2CCCCC2)ccc1Cl is lower in “inhibition” value: -3.4% for the first, -3.66% for the second.

First: O=[N+]([O-])c1ccc(NCCCNS(=O)(=O)c2ccccc2)c(Cl)c1
Second: O=C(NCCNc1ccc([N+](=O)[O-])cc1C(F)(F)F)c1ccc(F)cc1
The “inhibition” value of the first is lower: -2.82% for the first, 16.8% for the second.

Going from CCC(C)C(NC(=O)OCc1ccccc1)C(=O)OCN1C(=O)c2ccccc2C1=O (centres undefined) to Cc1cccnc1NC(=O)CCCN1C(=O)c2ccccc2C1=O, the “inhibition” value falls from 5.7% to -17%.

Going from c1ccc(-c2ncnc3nc4n(c23)CCC4)cc1 to Cc1cc(NCCN2CCOCC2)n2ncc(-c3ccccc3)c2n1, the “inhibition” value rises from -1.03% to 2.32%.

Compared with CCn1nnc(-c2ccccc2NC(=O)c2ccc(-n3cnnn3)cc2)n1, Cc1nn(CCOc2ccccc2)c(=O)n1-c1ccc(F)cc1 is lower in “inhibition” value: -0.33% for the first, -5.37% for the second.

Compared with Cc1cc(-c2csc(N)n2)c(C)n1C, Cc1ccc(-c2csc(N=C(N)N)n2)c(C)c1 is higher in “inhibition” value: -7.84% for the first, 30.2% for the second.

First: COc1cc(NC(=O)Nc2cccc(Cl)c2)c(OC)cc1NC(=O)CN1CCCCC1
Second: O=C(CN1CCCCCC1)Nc1cccc(Br)c1
The “inhibition” value of the first is higher: 4.21% for the first, -1.83% for the second.

First: COc1cc(C2SCC(=O)N2c2nnc(C34CC5CC(CC(C5)C3)C4)s2)cc(OC)c1OC (centres undefined)
Second: COc1cccc(C2CC(=O)Nc3cc(OC)c(OC)c(OC)c32)c1OC (centres undefined)
The “inhibition” value of the first is lower: -15.5% for the first, -9.55% for the second.

First: N#CCC1c2ccccc2CCN1C(=O)Nc1ccc(Cl)cc1 (centres undefined)
Second: Cc1cccc(C(=O)NC(=S)Nc2ccc(N3CCOCC3)cc2)c1
The “inhibition” value of the first is higher: 5.37% for the first, -7.74% for the second.

Compared with CC1(C)CC(=O)C=C(Nc2ccc(Br)cn2)C1, CC1(C)CC(=O)C=C(Nc2ccccc2NC(=O)c2cnccn2)C1 is lower in “inhibition” value: -15.5% for the first, -16% for the second.

First: COCCNC(=O)CSCc1c(F)cccc1Cl
Second: COCCn1c(-c2ccccc2F)n[nH]c1=S
The “inhibition” value of the first is lower: -7.74% for the first, -1.15% for the second.

Going from Cc1ccc(C(=O)Oc2cccc(NC(=O)c3cccs3)c2)cc1S(=O)(=O)N1CCOCC1 to Cc1ccc(-c2nc3ccccc3s2)cc1S(=O)(=O)N1CCCC1, the “inhibition” value rises from -13% to -11.2%.

First: NC(=O)c1ccccc1N=Cc1ccccn1
Second: O=C(/C=C/c1ccccc1Cl)c1ccccc(=O)c1O
The “inhibition” value of the first is lower: -4.7% for the first, 7.68% for the second.

First: Cc1cc(C)cc(NC(=O)CSc2nc3c(c(=O)[nH]2)CN(Cc2ccc(F)cc2)CC3)c1
Second: Cc1cc(C)c2nc(NNC(=O)c3ccc(S(=O)(=O)N4CCc5ccccc5C4)cc3)sc2c1
The “inhibition” value of the first is lower: -13.9% for the first, 16.8% for the second.

First: COC(=O)C1(O)CC(C(C)C)=NN1C(=O)c1ccc(Cl)cc1 (centres undefined)
Second: CCn1cc(C(=O)O)c(=O)c2cnc(N3CCN(C(=S)NC(=O)c4ccc(Cl)cc4)CC3)nc21
The “inhibition” value of the first is higher: -1.95% for the first, -19.7% for the second.

First: Cc1cccc(CN(C)C)c1OC(=O)N(C)C
Second: CC(Cc1ccccc1Sc1ccccc1O)N(C)C (centres undefined)
The “inhibition” value of the first is higher: -0.78% for the first, -3.13% for the second.

First: Cc1ccc(/C=C2\SC(=S)N(Cc3ccccc3)C2=O)o1
Second: Cc1ccc(NC(=O)c2ccccc2)s1
The “inhibition” value of the first is lower: 2.23% for the first, 17% for the second.

Compared with Oc1cccc2ccc[n+](CC(O)Cn3c4ccccc4c4ccccc43)c12 (centres undefined), Oc1cccc(Nc2c3ccccc3nc3ccccc23)c1 is higher in “inhibition” value: 1.86% for the first, 29.4% for the second.

Going from COc1ccc(C)cc1C(=O)CCC(=O)Nc1ccccc1N1CCOCC1 to COC(=O)c1ccccc1NC(=O)NCc1ccc2c(c1)OCO2, the “inhibition” value falls from 6.84% to -10.6%.

Compared with O=C(CN1CCC(NC(=O)c2cccc(F)c2)CC1)NCc1ccccc1F, O=C(NCCc1ccc(Cl)cc1)/C(=C/c1cccnc1)NC(=O)c1ccccc1 is lower in “inhibition” value: -13.7% for the first, -15.3% for the second.

Compared with CCCOc1ccc(C(=O)CCC(=O)OCC(=O)N2CC(=O)Nc3ccccc32)cc1, CC(C)CCn1c(SCC(=O)N2CC(=O)Nc3ccccc32)nc2scc(-c3cccs3)c2c1=O is lower in “inhibition” value: 16.2% for the first, 0.62% for the second.

First: CCn1cc(C(=O)NCc2ccncc2)c(=O)c2cc(F)c(N3CCN(C(=O)c4ccco4)CC3)cc21
Second: CCn1cc(C(=O)OCC(=O)Nc2ccc(S(=O)(=O)N3CCCC3)cc2)c(=O)c2ccc(C)nc21
The “inhibition” value of the first is higher: -5.18% for the first, -9.11% for the second.

First: O=C(Nc1nc(-c2ccncc2)cs1)C1c2ccccc2Oc2ccccc21
Second: Cc1cccc(NC(=O)Cn2c(/C=C/c3ccccc3)nc3ccccc32)c1
The “inhibition” value of the first is higher: 34.1% for the first, -10.8% for the second.

Going from O=C1c2[nH]nc(-c3ccccc3O)c2C(c2ccc(F)cc2)N1Cc1ccco1 (centres undefined) to Nc1ccccc1NC1=CC(=O)CC(c2ccco2)C1 (centres undefined), the “inhibition” value rises from -28.4% to 3.13%.

First: CCCCNC(=O)OC1CCS(=O)(=O)C1 (centres undefined)
Second: CCCCCOc1ccc(NC(=O)C(=O)NCCC2=CCCCC2)cc1
The “inhibition” value of the first is higher: 3.96% for the first, -0.5% for the second.

Compared with C=CCSc1nnc(-c2ccc(Cl)cc2Cl)o1, CC1(C)CC(=O)C(C=Nc2ccc(Cl)cn2)=C(O)C1 is higher in “inhibition” value: -8.96% for the first, -4.41% for the second.

Going from Cc1ccc(OCC(=O)N2CCN(S(=O)(=O)c3ccccc3)CC2)c([N+](=O)[O-])n1 to COc1ccc(N2CCN(C(=O)Nc3ccc(S(=O)(=O)N(C)C)cc3)CC2)cc1, the “inhibition” value rises from -21.7% to -4.18%.

Compared with CCc1c(C)c2cc(Cl)c(O)c(CN3CCCCC3)c2oc1=O, Cc1ccc(NC(=O)C2CC(=O)NC(N3CCCCC3)=N2)cc1Cl (centres undefined) is lower in “inhibition” value: 6.99% for the first, 0.62% for the second.

First: Cc1onc(-c2c(F)cccc2Cl)c1C(=O)Nc1cccc(Cn2cccn2)c1
Second: Cc1cccc(Nc2c3c(nc4ccccc24)CCC3)c1
The “inhibition” value of the first is lower: 5.52% for the first, 7.15% for the second.

Going from NC(CSC12CC3CC(CC(C3)C1)C2)C(=O)O (centres undefined) to O=C(NC1CCCCC1)n1c(=O)oc2ccc(Cl)cc21, the “inhibition” value rises from -3.86% to 19.4%.

Going from Cn1c(CN2CCCCC2)nc2cc(NS(=O)(=O)c3ccc(Cl)cc3)ccc21 to CCOc1ccc(S(=O)(=O)Nc2ccc(C(=O)N/N=C/c3c(C)nn(-c4ccccc4)c3N3CCCC3)cc2)cc1, the “inhibition” value falls from -5.37% to -6.55%.

First: COc1ccc2c(c1)[nH]c1c(N3CCN(Cc4ccc5c(c4)OCO5)CC3)ncnc12
Second: Cc1cccc(Nc2nc(N)nc(CN3CCN(c4ccccc4)CC3)n2)c1
The “inhibition” value of the first is lower: -3.88% for the first, 6.77% for the second.

Going from COCCNS(=O)(=O)c1cccn1-c1ncc(C(F)(F)F)cc1Cl to CCOC(=O)CSc1n[nH]c(NC(=O)c2cccc(C)c2)n1, the “inhibition” value falls from 8.31% to -1.32%.

First: CCCCn1c(SCC(=O)Nc2nnc(CC)s2)nc2c1c(=O)n(C)c(=O)n2C
Second: O=C(O)CCCCCN1C(=O)c2ccc(C(=O)O)cc2C1=O
The “inhibition” value of the first is higher: 4.13% for the first, -6.65% for the second.

Going from CCn1nc(C(=O)NCc2ccco2)c(Cl)c1Cl to COc1ccc(C(=O)NCCC2=CCCCC2)cc1OC, the “inhibition” value rises from -22.6% to 13.9%.

First: CC(=O)c1cccc(NC(=O)Nc2cccs2)c1
Second: O=S(=O)(/N=C(/Nc1cccc2ccccc12)c1ccccc1)c1cccs1
The “inhibition” value of the first is higher: 8.26% for the first, -14.9% for the second.

Going from Cc1ccc(S(=O)(=O)N(CC(=O)N=Nc2c(O)[nH]c3ccccc23)c2ccc(C)c(C)c2)cc1 to Cn1c(SCC(=O)N2c3ccccc3CCc3ccccc32)nnc1-c1cc2ccccc2cc1O, the “inhibition” value rises from -1.5% to 34.6%.

First: NC(N)=Nc1nc(C2COc3ccccc3O2)cs1 (centres undefined)
Second: CCOC(=O)c1cnc2ccccc2c1Nc1ccc2c(c1)OCCO2
The “inhibition” value of the first is higher: 6.56% for the first, 4.99% for the second.

Compared with C1=C(CCNc2ncnc3c2[nH]c2ccccc23)CCCC1, c1ccc(CNc2c3c(nc4ccccc24)CCC3)cc1 is lower in “inhibition” value: -1.64% for the first, -11.6% for the second.

First: Nc1ccc2c(c1)C(=O)N(CC1CCCO1)C2=O (centres undefined)
Second: Cc1ccc2nc(Cc3ccc(N)cc3)[nH]c2c1
The “inhibition” value of the first is lower: -4.44% for the first, 9.83% for the second.

Compared with CCc1ccc(Nc2nc(N)nc(CSc3nc4ccccc4s3)n2)cc1, Cc1cc(C)n(-c2ccc(C(=O)OCC(=O)Nc3ccc([N+](=O)[O-])cc3)cc2)n1 is lower in “inhibition” value: 10.7% for the first, -5.1% for the second.

Compared with CCOc1ccc(Nc2nc(NCCN3CCOCC3)nc(OC)n2)cc1, COc1ccc(-c2nc3ncccc3n2O)cc1 is lower in “inhibition” value: -4.02% for the first, -14.9% for the second.

Going from CC1CCCCN1Cc1cnc(Cl)s1 (centres undefined) to O=S(=O)(NC1=NCCCCC1)c1cccs1, the “inhibition” value rises from 2.45% to 2.48%.

Compared with CC(CCc1ccccc1)NC(=O)c1ccccc1 (centres undefined), O=C(O)C1(P(=O)(c2ccccc2)c2ccccc2)CCC1 is lower in “inhibition” value: -1.11% for the first, -20.8% for the second.
